Assay: MRP1 drug-resistance reversers in H69AR cells – cell-based, doxorubicin co-treatment, pilot screen (AID 601)
Conditions: H69AR cells + 2 uM doxorubicin, CellTiter-Glo, 72 h; measured here: viability with 2 uM doxorubicin; at 10 µM; stronger effect = lower value

SMILES | viability [%]
O=C(CCN1CCOCC1)Nc1ccc2c(c1)CCC2 | 86.8
COc1ccccc1-c1nc(C(F)(F)F)c(OC)o1 | 81.6
Nc1c(C(=O)NCCN2CCOCC2)c2nc3ccccc3nc2n1-c1ccc2c(c1)OCO2 | 26.8
COc1cccc(C(=O)Nc2ccc(NC(=O)C(C)(C)C)cn2)c1 | 73.5
CCOC(=O)N1CCN(C(=O)Nc2ccc3oc(C)nc3c2)CC1 | 94.1
CCOC(=O)c1nn(-c2sc(C(=O)OC)c(C)c2C(=O)OC)cc1O | 81.7
CCOC(=O)C1=C(C)N(C)C(C)=C(C(=O)OCC)C1c1cccnc1 | 91.5
O=C(Nc1ccc2c(c1)OCO2)OCc1ccccc1 | 94.5
Cn1c(=O)[nH]c(=O)c2c1nc(NCCCn1ccnc1)n2Cc1cccc(Br)c1 | 73.6
Cn1c(=O)[nH]c(=O)c2c1nc(N1CCNCC1)n2Cc1cccc2ccccc12 | 86.4
COc1ccccc1N(CN1CCCC1=O)C(=O)c1c(F)cccc1Cl | 97.6
CCOC(=O)C1CCCN(C(=O)c2cccs2)C1 (stereo not given) | 82.9
CCCCn1c(SCc2cccnc2)nc2c1c(=O)n(C)c(=O)n2C | 79.2
O=C(CCCNS(=O)(=O)c1ccccc1)NCc1ccco1 | 92.7
Cc1ccc(-c2[nH]nc3c2C(c2ccoc2)C(C#N)=C(N)O3)cc1C (stereo not given) | 86
CSc1nsc(SCC(=O)N2CCc3ccccc32)n1 | 92.2
Cc1ccc(NC(=O)CC2Nc3ccccc3NC2=O)cc1Cl (stereo not given) | 44.9
COC(=O)c1c(C(=O)OC)n(CCCN)c2ccc(C)cc12 | 85.3
OCCn1c(CSc2nnc(-c3ccco3)n2-c2ccccc2)nc2ccc(Cl)cc21 | 81.7
Cc1c(O)c(CN2CCCC(C)C2)cc2c3c(c(=O)oc12)CCC3 (stereo not given) | 86.1

SMILES | viability [%]
Clc1ccccc1-c1nnc2sc(-c3ccccn3)nn12 | 77.8
CCCn1c(=N)n(CCOc2ccc(OC)cc2)c2ccccc21 | 68.5
COC(=O)c1c(N)sc(C(=O)N2CCOCC2)c1C | 91
CC(C(N)=O)N1C(=O)C2C3C=CC(C3)C2C1=O (stereo not given) | 95.2
Cn1c(-c2ccc(F)cc2)cnc1NCc1ccccc1 | 81.6
O=C(CCCn1c(=O)c2sccc2n(CC(=O)NCc2ccco2)c1=O)NCc1ccco1 | 80
O=C(Cc1cccs1)NCc1ccc(F)cc1 | 94.4
CCCOc1ccc(C2C(C(=O)c3ccc(C)o3)=C(O)C(=O)N2Cc2cccnc2)cc1 (stereo not given) | 94
CCOC(=O)c1c(C)oc2ccc(O)c(CN(C)C)c12 | 83.7
O=c1ccn(Cc2ccccc2Cl)cc1 | 78.4
CC12C(=O)N(CCC(=O)O)C(=O)C1C1C=CC2C1 (stereo not given) | 91
O=S(=O)(NCCc1ccncc1)c1cc(Br)ccc1F | 84.8
COc1ccc2c(c1)C(=O)N(c1ccccc1OC)C(=O)C2 | 101
CCn1nnc(NC(=O)c2ccccc2Br)n1 | 89.4
CN1CCCC(OC(=O)c2ccc3c(c2)OCCO3)C1 (stereo not given) | 86.7
CC(C)c1nnc(NC(=O)CCC(=O)NCc2ccc3c(c2)OCO3)s1 | 99.1
O=C(O)c1ccc(-n2nc(C(F)(F)F)c3c2-c2ccoc2CC3)cc1 | 87.9
Nc1cc(C(=O)O)ccc1Nc1ccccc1 | 99.8
CCOc1ccc(OCc2cccc(C(=O)N3CCCC3)c2)cc1 | 86
O=C(O)CCc1ccc(-c2cccs2)n1NC(=O)c1ccco1 | 88.5

Same assay, conditions: H69AR cells, CellTiter-Glo, 72 h; compound alone cytotoxicity; at 10 µM

SMILES | viability [%]
O=C(CCN1CCOCC1)Nc1ccc2c(c1)CCC2 | 93.7
COc1ccccc1-c1nc(C(F)(F)F)c(OC)o1 | 91.9
Nc1c(C(=O)NCCN2CCOCC2)c2nc3ccccc3nc2n1-c1ccc2c(c1)OCO2 | 18.1
COc1cccc(C(=O)Nc2ccc(NC(=O)C(C)(C)C)cn2)c1 | 76.2
CCOC(=O)N1CCN(C(=O)Nc2ccc3oc(C)nc3c2)CC1 | 93.2
CCOC(=O)c1nn(-c2sc(C(=O)OC)c(C)c2C(=O)OC)cc1O | 85.1
CCOC(=O)C1=C(C)N(C)C(C)=C(C(=O)OCC)C1c1cccnc1 | 92.4
O=C(Nc1ccc2c(c1)OCO2)OCc1ccccc1 | 106
Cn1c(=O)[nH]c(=O)c2c1nc(NCCCn1ccnc1)n2Cc1cccc(Br)c1 | 81.7
Cn1c(=O)[nH]c(=O)c2c1nc(N1CCNCC1)n2Cc1cccc2ccccc12 | 88.8
COc1ccccc1N(CN1CCCC1=O)C(=O)c1c(F)cccc1Cl | 97.5
CCOC(=O)C1CCCN(C(=O)c2cccs2)C1 (stereo not given) | 98.3
CCCCn1c(SCc2cccnc2)nc2c1c(=O)n(C)c(=O)n2C | 92.8
O=C(CCCNS(=O)(=O)c1ccccc1)NCc1ccco1 | 99.3
Cc1ccc(-c2[nH]nc3c2C(c2ccoc2)C(C#N)=C(N)O3)cc1C (stereo not given) | 86.7
CSc1nsc(SCC(=O)N2CCc3ccccc32)n1 | 96.8
Cc1ccc(NC(=O)CC2Nc3ccccc3NC2=O)cc1Cl (stereo not given) | 27.8
COC(=O)c1c(C(=O)OC)n(CCCN)c2ccc(C)cc12 | 89.7
OCCn1c(CSc2nnc(-c3ccco3)n2-c2ccccc2)nc2ccc(Cl)cc21 | 84.9
Cc1c(O)c(CN2CCCC(C)C2)cc2c3c(c(=O)oc12)CCC3 (stereo not given) | 83.1

SMILES | viability [%]
Clc1ccccc1-c1nnc2sc(-c3ccccn3)nn12 | 86.3
CCCn1c(=N)n(CCOc2ccc(OC)cc2)c2ccccc21 | 69.8
COC(=O)c1c(N)sc(C(=O)N2CCOCC2)c1C | 97.7
CC(C(N)=O)N1C(=O)C2C3C=CC(C3)C2C1=O (stereo not given) | 106
Cn1c(-c2ccc(F)cc2)cnc1NCc1ccccc1 | 66.2
O=C(CCCn1c(=O)c2sccc2n(CC(=O)NCc2ccco2)c1=O)NCc1ccco1 | 100
O=C(Cc1cccs1)NCc1ccc(F)cc1 | 99.6
CCCOc1ccc(C2C(C(=O)c3ccc(C)o3)=C(O)C(=O)N2Cc2cccnc2)cc1 (stereo not given) | 97.8
CCOC(=O)c1c(C)oc2ccc(O)c(CN(C)C)c12 | 87.3
O=c1ccn(Cc2ccccc2Cl)cc1 | 88.2
CC12C(=O)N(CCC(=O)O)C(=O)C1C1C=CC2C1 (stereo not given) | 89.6
O=S(=O)(NCCc1ccncc1)c1cc(Br)ccc1F | 98.2
COc1ccc2c(c1)C(=O)N(c1ccccc1OC)C(=O)C2 | 92.8
CCn1nnc(NC(=O)c2ccccc2Br)n1 | 99.9
CN1CCCC(OC(=O)c2ccc3c(c2)OCCO3)C1 (stereo not given) | 106
CC(C)c1nnc(NC(=O)CCC(=O)NCc2ccc3c(c2)OCO3)s1 | 97.7
O=C(O)c1ccc(-n2nc(C(F)(F)F)c3c2-c2ccoc2CC3)cc1 | 97
Nc1cc(C(=O)O)ccc1Nc1ccccc1 | 111
CCOc1ccc(OCc2cccc(C(=O)N3CCCC3)c2)cc1 | 92.9
O=C(O)CCc1ccc(-c2cccs2)n1NC(=O)c1ccco1 | 96.8
